Our source for the AC50 and outcome values is PubChem BioAssay (EPA / NIEHS).

Records with an inconclusive call do not appear. Active and inactive are the calls of the source. How the source made its calls, unless noted: active means hit-call score of the fitted dose curve at least 0.9, where 1 is the maximum; inconclusive means response in the unintended direction; inactive means score below 0.9.

System in the first assay: not listed separately
The experiment in a line: CCTE_Mundy_HCI_iCellGluta_NOG_NeuriteCount: CCTE's Neurite Outgrowth Assay in iCellGluta cells for Neurite Count, Mundy Lab (AID 2284342).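 Further: chemical exposure about 48 hours starting 2 hours after plating.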
Broadly, the AC50 is the midpoint of the concentration-response curve, whichever way the signal moves. For the compound `CC(C)c1c(C(=O)Nc2ccccc2)c(-c2ccccc2)c(-c2ccc(F)cc2)n1CC[C@@H](O)C[C@@H](O)CC(=O)O`, the half-maximal activity concentration (AC50) is 94 nM (active). `O=P(O)(O)CCC(F)(F)C(F)(F)C(F)(F)C(F)(F)C(F)(F)C(F)(F)F`: the result was inactive. On the same count and under the same terms, to `C=CC(=O)OCCC(F)(F)C(F)(F)C(F)(F)C(F)(F)C(F)(F)C(F)(F)C(F)(F)C(F)(F)F` belongs “inactive”. Turning to `O=P(O)(O)CCC(F)(F)C(F)(F)C(F)(F)C(F)(F)C(F)(F)C(F)(F)C(F)(F)C(F)(F)F`, the compound was classed as inactive. In the case of `OCC(F)(F)C(F)(F)C(F)(F)C(F)(F)C(F)(F)C(F)(F)C(F)(F)C(F)(F)C(F)(F)C(F)(F)C(F)(F)F`, the call was inactive. For `O=C(CC(=O)C(F)(F)C(F)(F)C(F)(F)F)c1cccs1`, the call was inactive.

The subject of the next assay is SERPINA7 (gene 6906). The experiment in a line: CCTE_GLTED_hTBG: CCTE's human Thyroxine-binding Globulin (TBG) Inhibition Assay, Great Lakes Toxicology and Ecology Division (GLTED) Lab (AID 2284343).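 Further: active chemicals lower fluorescence versus DMSO baseline by displacing probe.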 In short, it runs like this:
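Human thyroxine-binding globulin was exposed to each chemical for 2 hours, during which the ANSA probe could be displaced. Fluorescence was then measured at 380/475 nm, and loss of signal was analysed relative to DMSO.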
For the compound `O=C(c1ccccc1)c1ccccc1`, the AC50 was 40.2 µM (active). Consider `CCCCCCCCCCCCOC(=O)c1cc(O)c(O)c(O)c1`, for which the AC50 was 4.45 µM (active). Turning to `CCCCc1ccc2ccccc2c1S(=O)(=O)O`, the concentration at half-maximal activity (AC50) is 22 µM (active). The same measure, in the same setting: as for `Cc1[nH]nc2c1N=C(c1ccccc1Cl)c1cc([N+](=O)[O-])ccc1N2`, the figure is 0.482 µM (active); as for `Cc1cc(Cc2cc(C)cc(C(C)(C)C)c2O)c(O)c(C(C)(C)C)c1`, 2.6 µM (active).

For `O=C(O)C(F)(F)OC(F)(F)C(F)(F)OC(F)(F)C(F)(F)OC(F)(F)C(F)(F)C(F)(F)C(F)(F)F`, the half-maximal activity concentration (AC50) was 20.8 µM (active). `COc1cc([N+](=O)[O-])ccc1N`: the concentration at half-maximal activity (AC50) was 37 µM (active). With `CCCCCCCCCC=CCC1CC(=O)OC1=O` (stereo unspecified), the AC50 was 60.7 µM (active).

`O=P(O)(O)CCC(F)(F)C(F)(F)C(F)(F)C(F)(F)C(F)(F)C(F)(F)C(F)(F)C(F)(F)F`: the AC50 was 95.6 µM (active).

For `O=C(CC(=O)C(F)(F)C(F)(F)C(F)(F)F)c1cccs1`, the AC50 was 14.1 µM (active).

The test system of the next assay is SRY-box transcription factor 2 (SOX2) Protein Expression, Deisenroth Lab, SOX2 (gene 6657). As to the kind of experiment: CCTE_Deisenroth_DEVTOX-GLR_legacy_Sox2: (Legacy) CCTE's DevTox GLR-Endo Assay Evaluation of SRY-box transcription factor 2 (SOX2) Protein Expression, Deisenroth Lab (AID 2284346; active means hit-call score of the fitted dose curve at least 0.9, where 1 is the maximum; inactive means score below 0.9). In short, it runs like this:
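Two exposures, 24 h apart, during 48 h defined-media differentiation of seeded RUES2-GLR cells; nuclei-stained cells imaged. Sox2 positivity called at 5x BMAD above endoderm control median, DMSO median subtracted.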
In the case of `CCCCc1oc2ccccc2c1C(=O)c1cc(I)c(OCCN(CC)CC)c(I)c1`, the AC50 was 29.9 µM (active). In the case of `CN(C)CCOC(c1ccccc1)c1ccccc1`, the concentration at half-maximal activity (AC50) is 100 µM (active). Consider `CC(=O)Nc1ccc(O)cc1`, for which the compound was called inactive. As to `O=C1NS(=O)(=O)c2ccccc21`, the compound was called inactive. For the compound `CN(Cc1cnc2nc(N)nc(N)c2n1)c1ccc(C(=O)N[C@@H](CCC(=O)O)C(=O)O)cc1`, the half-maximal activity concentration (AC50) is 0.0109 µM (active).
